Records with an inconclusive call do not appear. The source made the active and inactive calls. Calls follow the shape of the dose curve; as a rule, active = well fitted inhibition curve with a large enough effect; inconclusive = small, poorly fitted or top-dose-only effect; inactive = no such curve, though single readings can be large or run the other way.
The molecules below were run on Zika virus NS2B-NS3 protease (unlinked complex) (assay: Primary screen GU Rhodamine qHTS for Zika virus inhibitors: Unlinked NS2B-NS3 protease assay (AID 1347159; also: nearly all actives have a fitted effect of over 60% in size)). Details: Recombinant ZIKV NS2B-NS3 protease, Rhodamine110 substrate fluorescence; series mostly up to 107 µM; activity change, negative = inhibition: at the top concentration.
Text: Avindra Nath, Ph.D., National Institute of Neurological Disorders and Stroke (NINDS), Bethesda, MD
Radhakrishnan Padmanabhan, Ph.D., Georgetown University (GU), Washington D.C.
Zika Virus causes congenital defects, including microcephaly and is associated with Guillain-Barre syndrome, eningoencephalitis and myelitis in infected adult. […] Using a target-based approach, we hope to establish a screening paradigm to uncover novel, cell-active NS2B-NS3 protease (Zika Virus) specific inhibitors from NCATS' collection of small molecules using qHTS.
Four assay panel was created to identify potential Zika Virus inhibitors. Namely, (1) GU unlinked NS2B-NS3 AMC tagged protease qHTS, (2) GU unlinked NS2B-NS3 Rhodamine tagged protease qHTS, (3) NINDS linked NS2B-NS3 AMC tagged protease qHTS, (4) NINDS linked NS2B-NS3 Rhodamine tagged protease qHTS. Active compounds were re-acquired and re-screened to confirm inhibition. Inhibitors were further screened against various confirmatory and counterscreens in dose response format.
Early Translation Branch (ETB)
National Center for Advancing Translational Sciences (NCATS), Rockville, MD
National Institute of Health (NIH), Bethesda, Maryland
Padmanabhan lab provided the NS2B hydrophilic domain and NS3 protease domain in a noncovalent complex used for the unlinked assay. Control compound aprotinin is obtained from Thermo Scientific (#78432; Waltham, Massachusetts). Rhodamine110 substrate ([N-Cbz]-Nle-Lys-Arg-Arg-Rhod110-Arg-Arg-Lys-Nle-[N-Cbz]) was purchased from either Genscript or Bachem.
1536-well Protease (Rhodamine110 Substrate) Assay:
Briefly, 3 microL of enzyme (25 nM final concentration), in assay buffer (10 mM Tris-HCl pH 8.0 with 0.01% Tween 20) were dispensed into a 1,536-well solid-bottom black plate (Greiner Bio One, Monroe, NC). Twenty-three nL of compounds (final concentration range 7.28 nM to 114 microM) or control Aprotinin (final concentration range 3.47 nM to 114 microM) were transferred via Wako Pin-tool (Wako Automation, Richmond, VA). Samples were incubated (room temperature, protected from light) for 15 minutes followed by a 1 microL Rhodamine110 substrate addition (1.5 microM final concentration). Plates were then immediately read on a ViewLux High-throughput CCD imager (PerkinElmer, Waltham, MA) equipped with FITC fluorescence optics (480(20) nm excitation, 540(25) nm emission), then incubated (room temperature, protected from light) for 15 minutes (~15% conversion). The change in fluorescence intensity over the 15-minute reaction period was normalized against no-inhibitor and no-enzyme controls and the resulting percent inhibition data were fitted to a 4-parameter Hill equation. Aprotinin was used as intraplate control.
% is scaled to controls: 0 for no effect and ±100 for the full control effect; potency is read from the fitted curve at half-maximal effect.

Row | SMILES | activity change, negative = inhibition | Potency
1 | COc1cc2c(cc1OC)[C@@]13CCN4CC5=CCO[C@H]6CC(=O)N2[C@H]1[C@H]6[C@H]5C[C@H]43 | 20.9% [at 57.1 µM] (inactive) | 
2 | COC1CC(O[C@H]2CC[C@@]3(C)C(=CCC4C3C(O)[C@@H](O)[C@]3(C)[C@@H](C(C)=O)CC[C@]43O)C2)OC(C)C1OC1CC(OC)C(OC2OC(C)C(O)C(O)C2O)C(C)O1 (stereo not given in full) | 10.7% [at 32.5 µM] (inactive) | 
3 | C/C=C(\C)C(=O)OC1CC2C(C)(C)OC(=O)CC(OC(C)=O)C2(C)C2CC(OC(=O)C(C)C)C3(C)C(c4ccoc4)CC4OC43C12C (stereo not given) | 10.5% [at 32.5 µM] (inactive) | 
4 | CN(C(=O)Cc1ccccc1)C(CN1CCCC1)c1ccccc1 (stereo not given) | 27.4% (inactive) | 
5 | CCc1c(C(=O)C(N)=O)c2c(OCC(=O)OC)cccc2n1Cc1ccccc1 | 17.9% (inactive) | 
6 | COC(=O)C1(C)CCC(O)C2(C)c3cc(O)c(C(C)C)cc3C(O)C(OC(C)=O)C12 (stereo not given) | -25.4% [at 57.1 µM] (inactive) | 
7 | CC(C)C1(OO)C=C2C(=O)CC3C(C)(C(=O)O)CCCC3(C)C2CC1 (stereo not given) | 22.9% (inactive) | 
8 | Cc1cn(C[C@H](N)C(=O)O)c(=O)n(Cc2cc(-c3ccccc3)sc2C(=O)O)c1=O | -0.303% (inactive) | 
9 | CN1C(=O)N(c2ccc(C#N)c(C(F)(F)F)c2)C(=O)[C@]1(CO)c1ccccc1 | 11.4% (inactive) | 
10 | COc1cc(C(=O)O[C@H]2[C@@H]3C=CO[C@@H](O[C@@H]4O[C@H](CO)[C@@H](O)[C@H](O)[C@H]4O)[C@@H]3[C@@]3(CO)O[C@@H]23)ccc1O | 15.8% [at 57.1 µM] (inactive) | 
11 | CC1=C2C[C@H]3[C@@H](CC=C4C[C@@H](O)CC[C@@]43C)[C@@H]2CC[C@]12O[C@@H]1C[C@H](C)CN[C@H]1[C@H]2C | -7.9% (inactive) | 
12 | CCC(C)(C#N)O[C@@H]1O[C@H](CO)[C@@H](O)[C@H](O)[C@H]1O (stereo not given in full) | 2.56% (inactive) | 
13 | O=C1C[C@@H]2OCC=C3CN4CC[C@]56c7ccccc7N1[C@H]5[C@H]2[C@H]3C[C@H]46 | 12.9% (inactive) | 
14 | COC1C(O)C(OC2CCC3(C=O)C(CCC4C3CCC3(C)C(C5=CC(=O)OC5)CCC43O)C2)OC(C)C1OC1OC(CO)C(O)C(O)C1O (stereo not given) | 22.6% [at 32.5 µM] (inactive) | 
15 | CN[C@H]1[C@H](O)[C@H](O[C@@H]2[C@@H](O)[C@H](O[C@H]3O[C@H]([C@H](C)O)[C@@H](O)[C@H](O)[C@H]3N)[C@@H](N)C[C@H]2N)OC[C@@]1(C)O | 3.09% (inactive) | 
16 | C[C@]12CC[C@@H](O)C[C@H]1CC[C@@H]1[C@@H]2CC[C@]2(C)C(=O)CC[C@@H]12 | 209% (inactive) | 
17 | C[C@@H]1C(=O)O[C@H]2[C@H](O)[C@@]34[C@@H]5OC(=O)[C@@]3(O[C@@H]3OC(=O)[C@@H](O)[C@@]34[C@H](C(C)(C)C)[C@H]5O)[C@@]12O | 30.2% [at 57.1 µM] (inactive) | 
18 | COCC1OC(=O)c2coc3c2C1(C)C1=C(C3=O)C2CCC(=O)C2(C)CC1O (stereo not given) | 15.3% (inactive) | 
19 | Cc1cc(C(=O)CN2CCCC2)c(C)n1-c1ccc(F)cc1 |  | inactive
20 | COC1=CC(=O)O[C@@H](CCc2ccccc2)C1 | 33.2% (inactive) | 

Row | SMILES | activity change, negative = inhibition | Potency
21 | CCN1C[C@]2(COC(=O)c3ccccc3N3C(=O)C[C@H](C)C3=O)CC[C@H](OC)[C@@]34[C@@H]5C[C@H]6[C@H](OC)[C@@H]5[C@](O)(C[C@@H]6OC)[C@](O)([C@@H](OC)[C@H]23)[C@@H]14 | -12.1% (inactive) | 
22 | CCN1CC2(COC)C3[C@@H](OC)C4C1C3(C1C[C@]3(O)[C@H](OC(=O)c5ccccc5)C1[C@]4(OC(C)=O)[C@@H](O)[C@@H]3OC)[C@H](OC)C[C@H]2O (stereo not given in full) |  | 89.1 µM (active)
23 | OC1(c2ccc(Cl)cc2)c2ccccc2C2=NCCN21 (stereo not given) | 24.6% (inactive) | 
24 | COC(=O)N1CCN(C(=O)Cc2ccc(Cl)c(Cl)c2)[C@@H](CN2CCCC2)C1 | 19.9% (inactive) | 
25 | Cc1cccc(NC(=O)N[C@@H]2N=C(c3ccccc3)c3ccccc3N(C)C2=O)c1 | -11.8% (inactive) | 
26 | CC(C)=C1CC[C@]23CO[C@H](C2)[C@@](O)(C(=O)O)CCC13 (stereo not given in full) | -26.3% (inactive) | 
27 | CCC1NC(=O)C2C(Cl)C(Cl)CN2C(=O)C(C(C)O)NC(=O)CC(c2ccccc2)NC(=O)C(CO)NC1=O (stereo not given) | -10.8% [at 32.5 µM] (inactive) | 
28 | CC(=O)OC1CC(O)C(C)(C)C2CC(OC(C)=O)C3(C)C(CCC4(C)C(c5ccoc5)C(=O)C5OC543)C12C (stereo not given) | 6.4% [at 57.1 µM] (inactive) | 
29 | C[C@H](NC(=O)Cc1cc(F)cc(F)c1)C(=O)N[C@@H]1N=C(c2ccccc2)c2ccccc2N(C)C1=O | 14.5% (inactive) | 
30 | C=C[C@H]1CN2CC[C@H]1C[C@@H]2[C@@H](O)c1ccnc2ccccc12 | 4.96% (inactive) | 
31 | OCCCCC#Cc1cncc(OC[C@@H]2CCN2)c1 | -16.7% (inactive) | 
32 | C=C[C@H]1[C@H](O[C@@H]2O[C@H](CO)[C@@H](O)[C@H](O)[C@H]2O)OC=C2C(=O)OCC[C@H]21 | 23.6% (inactive) | 
33 | COc1cc(C)[nH]c(=O)c1CNC(=O)c1c(C)n([C@H](C)C2CCOCC2)c2ccccc12 | -7.71% (inactive) | 
34 | C[C@@]1(C(=O)O)CC[C@]2(C)CC[C@]3(C)C4=CC(=O)c5cc(O)c(O)cc5[C@]4(C)CC[C@@]3(C)[C@@H]2C1 |  | 3.98 µM (active)
35 | COc1c(C(C)C)cc2c(c1O)[C@@]1(C(=O)O)CCCC(C)(C)C1CC2 (stereo not given in full) |  | 6.31 µM (active)
36 | CO[C@H]1[C@H](O)[C@H](O[C@H]2CC[C@]3(C)C4CC[C@]5(C)[C@H](C6=CC(=O)OC6)CC[C@]5(O)C4CC[C@@H]3C2)O[C@@H](C)[C@@H]1O (stereo not given in full) | 17.1% [at 57.1 µM] (inactive) | 
37 | COC1CC(OC2CCC3(C=O)C(CCC4C3CCC3(C)C(C5=CC(=O)OC5)CCC43O)C2)OC(C)C1OC1OC(CO)C(O)C(O)C1O (stereo not given) | -17.3% [at 32.5 µM] (inactive) | 
38 | CN1[C@@H]2CC[C@H]1CC(OC(=O)C1C=Nc3ccccc31)C2 (stereo not given in full) | 32.7% (inactive) | 
39 | CCOc1ccccc1-n1c(C(C)N2CCN(C(=O)COc3ccc(Cl)cc3)CC2)nc2ccccc2c1=O (stereo not given) | -2.07% (inactive) | 
40 | CC[C@H]1CN2CC[C@H]1C[C@H]2[C@H](O)c1ccnc2ccc(OC)cc12 | 6.62% (inactive) | 
